# Source: the supplement of paper PMC3484114
# ± gives the standard deviation.
# Test system: OVCAR-3-derived ovarian cancer stem-like cells (spheroids)
# Assay: cell growth relative to untreated control; higher = more growth (less inhibition)
# Details: 2.29 µM; 96 h
# Procedure, shortened: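 Percent growth was calculated against untreated wells once blanks were subtracted and Grubbs outliers removed. The cells were OVCAR-3 spheroid-derived stem-like cells, trypsinized and plated at 50,000 cells/mL in stem cell medium on ultra-low attachment 96-well plates for a 24 h preincubation. They were then exposed to compounds at 2.29 uM for 96 h at 37°C, 5% CO2, in 4 replicate wells, and viability was measured by TOX8 resazurin fluorescence (ex 560/em 590 nm) after 4 h.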
row,Compound,cell growth [%]
1,N[C@H](C(=O)O)[C@H]1ON=C(Cl)[C@H]1O,91.4 ± 16
2,Cc1c(Cl)cccc1NC(=O)CC1Sc2ccccc2NC1=O (stereo not given),116 ± 8.3
3,CC(=O)O[C@]1(C(C)=O)CC[C@H]2[C@@H]3C[C@H](C)C4=CC(=O)C=C[C@]4(C)[C@@]3(F)[C@@H](O)C[C@@]21C,130 ± 81
4,O=C1Nc2c(Cl)cc(Cl)cc2C1=O,22.4 ± 13
5,C/C(NNC(=O)c1ccccc1O)=C1\C=Nc2ccccc2S1,16 ± 5.3
6,C(=N\NC1=NCCN1)/c1c2ccccc2c(/C=N/NC2=NCCN2)c2ccccc12,21.4 ± 5.8
7,CC(C)(O)CCC(O)C(C)(O)C1CCC2(O)C3=CC(=O)C4(O)CC(O)C(O)CC4(C)C3CCC12C.CC(C)(O)CCC(O)C(C)(O)C1CCC2(O)C3=CC(=O)C4CC(O)C(O)CC4(C)C3CCC12C (stereo not given),98 ± 21
8,COc1cc(NC(C)CCCN)c2ncccc2c1 (stereo not given),56.5 ± 7
9,COC(=O)C1c2cc3c(c(O)c2C(OC2OC(C)C(OC)C(C)(OC)C2OC)CC1(C)O)C(=O)c1c(O)cc2c(c1C3=O)OC1OC2(C)C(O)C(N(C)C)C1O (stereo not given),51.8 ± 47
10,O=C1/C(=C\c2ccc(Cl)c(Cl)c2)CN(C(=O)CCN2CCOCC2)C/C1=C\c1ccc(Cl)c(Cl)c1,63.5 ± 9.5
11,O=c1oc2cc(O)ccc2c2oc3cc(O)ccc3c12,124 ± 31
12,CCOC(=O)C1=C(C)NC(=S)NC1c1ccccc1 (stereo not given),103 ± 12
13,COc1ccc(-c2cc(=O)c3c(O)cc(O)cc3o2)cc1OC,4.9 ± 3.4
14,CCN(CC)CCCC(C)Nc1ccnc(/C=C/c2ccc(Cl)cc2)c1 (stereo not given),84.6 ± 25
15,Cc1ccc(CC2(OCCN(C)C)CCC(C(C)(C)C)CC2)cc1 (stereo not given),82.2 ± 24
